Compounds with a hit are over-represented: about 21% of the library has one in this group of screens.
Pf growth 96h: inhibits malaria parasite growth, 96 h; P. falciparum luciferase reporter growth, 96 h; Potency, µM (series often up to 28.7 µM), for inactives: at the top dose activity change, negative = inhibition, actives largely listed as inhibitors; actives 6.9% (n = 320,000); AID 504834; also: potency is read from the fitted curve at half-maximal effect; % is scaled to controls: 0 for no effect and ±100 for the full control effect
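Luminescence readout: decreased luciferase signal marks inhibited growth of reporter-expressing P. falciparum in infected red cells (2% hematocrit, 0.05% parasitemia final), exposed to compound two generations (96 h, 37 C, 5% CO2).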
Pf growth 48h: P. falciparum growth inhibition at 48 hours (one generation). P. falciparum luciferase growth in erythrocytes, 48 h. Potency, µM (titrated, usually from 28.7 µM), inactives show top-dose activity change, negative = inhibition, most hits filed as inhibitors. actives 5.9% (n = 310,000). AID 504832; also: potency is read from the fitted curve at half-maximal effect; % is scaled to controls: 0 for no effect and ±100 for the full control effect
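A one-generation exposure of luciferase-tagged malaria parasites in RPMI 1640/Albumax erythrocyte culture, 37 C and 5% CO2. Inhibition is inferred from decreased luminescence after adding detection reagent.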
Shiga inhibitor: Shiga toxin inhibition. AID 2315. inhibition, % at 38.7 µM. actives 9.2% (n = 290,000). Vero cells, Shiga toxin protein synthesis inhibition reporter; in the data active = inhibition mostly above about 28%, no sharp cut-off; inactive = mostly below about 43%; also: 0% is about no effect
Cycloheximide cs: affects cycloheximide protein synthesis inhibition readout, counter-screen; actives 12% (n = 300,000); max response, %; cell reporter, cycloheximide protein synthesis inhibition counterscreen; AID 2314; in the data active = max response mostly above about 13%, no sharp cut-off; inactive = mostly below about 14%; also: read at 38.3 µM for the half of the compounds with a filed dose; 0% is about no effect
The depositor's hits bear a star; ? = inconclusive; . = not tested or not shown. Unless noted, calls follow the shape of the dose curve; as a rule, active = well fitted inhibition curve with a large enough effect; inconclusive = small, poorly fitted or top-dose-only effect, or another doubt; inactive = no such curve, though single readings can be large or run the other way.

SMILES | Pf growth 96h | Pf growth 48h | Shiga inhibitor | Cycloheximide cs
CCN(CC)CCn1c(=N)n(CCOc2ccccc2)c2ccccc21 | 8.3µM* | . | 10 | -5
O=C(O)c1ccc(Cl)c(S(=O)(=O)N2CCCC2)c1 | 5% | -1% | -3 | -2
O=S(=O)(NC1CCC(NS(=O)(=O)c2c(F)cccc2F)CC1)c1ccc2c(c1)OCCO2 (stereo not drawn) | 18% | 5% | 8 | 12
Cc1cccc(NCc2cc(Cl)cc(Cl)c2O)n1 | -1% | 10µM* | 25 | 8
COc1ccccc1-c1noc(CCC(=O)Nc2ccccc2Cl)n1 | ? | 15% | -10 | 19*
O=c1ccc(-c2ccc(S(=O)(=O)N3CCCCC3)o2)n[nH]1 | 25% | 22% | -10 | 10
Nc1c(C(=O)NCCN2CCOCC2)c2nc3ccccc3nc2n1Cc1ccccc1 | ? | ? | 14 | 2
O=C(O)C1CC(=O)N(c2ccc(OCc3ccccc3Cl)cc2)C1 (stereo not drawn) | . | -6% | -4 | -4
Cc1noc(C)c1COC(=O)c1cccnc1SCC(=O)Nc1ccc2c(c1)OCO2 | 9.3µM* | ? | 27 | -2
O=C(COc1ccc2c(c1)CCC2)N1CCc2ccccc21 | -17% | . | 98* | 43*
COc1ccc(-c2noc(N(C)CC(=O)Nc3cccc(C(F)(F)F)c3)n2)cc1 | 6% | 80% | 36 | 21*
Cc1oc2cc3c(C(=O)N4CCCCC4)c(C)oc3cc2c1C(=O)N1CCCCC1 | . | . | 73 | 53*
CCCc1nnc(NC(=O)Nc2ccc(OC)cc2)s1 | 41% | 20% | 39 | 24*
O=C(COC(=O)c1cc(S(=O)(=O)N2CCCCC2)ccc1N1CCOCC1)c1ccccc1 | ? | 8.3µM* | . | .
O=C(NCC(=O)N1CCN(C(=O)c2ccccc2)CC1)c1ccc(Cl)cc1Cl | -19% | -21% | . | .
CN(CCOc1ccccc1)C(=O)c1ccc(F)c(S(=O)(=O)N2CCOCC2)c1 | -5% | -4% | . | .
CN(C)S(=O)(=O)c1cccc(N=C2NN=C(c3ccccc3)CS2)c1 | 2.3µM* | 13µM* | 1 | 2
O=C(O)/C=C/c1ccc2c(-c3ccccc3)onc2c1 | 70% | 29% | 9 | 6
O=C(NC1CCCCC1)c1ccc(-c2cccc([N+](=O)[O-])c2)o1 | ? | 2% | 74* | 56*
CC(SC#N)C(=O)C12CC3CC(CC(C3)C1)C2 (stereo not drawn) | 30% | 13µM* | -6 | 16
NC1=NC[C@@H](Cc2ccc(O)cc2)N1CCCCC1CCCCC1 | 1.2µM* | 1.9µM* | -2 | -5
Cc1cccc(Nc2nc(N)nc(CCl)n2)c1 | 9.3µM* | ? | 77* | 61*
CCC1CCC/C1=N\NC(=O)c1ccoc1C (stereo not drawn) | 0% | 1% | 86* | 38*
CC(=O)NCCNC(=O)c1ccc(CSc2ccc(Cl)cc2)cc1 | 239% | 228% | 94* | 37*
CC(C)(CNC(=S)NCCc1ccccc1)CNC(=S)NCCc1ccccc1 | ? | 13µM* | -3 | -1
SMILES | Pf growth 96h | Pf growth 48h | Shiga inhibitor | Cycloheximide cs
Cc1cc(C(=O)NC2CC(C)(C)Cc3c2cnn3-c2ccccc2)n(C)n1 (stereo not drawn) | ? | -3% | -13 | -2
COc1ccc(N(C(=O)c2ccco2)C(C(=O)NC2CCCC2)c2ccc(N(C)C)cc2)cc1OC (stereo not drawn) | 101% | 13µM* | 14 | 7
S=C(NCCNCc1ccccc1)NC1CCCCC1 | 4.7µM* | ? | -5 | -3
COc1ccc(/C=N/NC(=O)c2cc[n+]([O-])cc2)cc1 | 4% | -9% | -11 | -1
CC(C)Cn1c(N)c(C(=O)COC(=O)c2ccc(F)cc2)c(=O)n(C)c1=O | 3% | -4% | -19 | 8
Cc1cc(C(=O)CN2CCC(C)CC2)c(C)n1-c1ccc(F)cc1 | 31% | 132% | 22* | 32*
CC1CCN(c2c([N+](=O)[O-])nn(-c3ccc4c(c3)OCCO4)[n+]2[O-])CC1 | . | . | 162* | 61*
CC(=O)c1ccc(OCC(=O)Nc2ccc3c(c2)CCC3)cc1 | 57% | -6% | 18 | 20*
CCN1C(=O)C2C(C1=O)N1C(c3cccs3)C3C(=O)N(CC)C(=O)C3N1C2c1cccs1 (stereo not drawn) | 156% | ? | -1 | -3
CC(C)[C@H](CO)N(Cc1cccc(F)c1)c1nc(Nc2cccc(Cl)c2)c2ncn(C(C)C)c2n1 | ? | 12µM* | 20 | 9
COc1cc(OC)c2ccc(=O)oc2c1C(CC(=O)N1CCN(c2ccccc2)CC1)c1ccc2c(c1)OCO2 (stereo not drawn) | 13µM* | 12µM* | -4 | 9
CC1CCN(CC(=O)Nc2ccccc2C(=O)NC2CC2)CC1 | ? | -14% | . | .
CCOc1ccc2oc(C(=O)NCC3CCCO3)c(C)c2c1 (stereo not drawn) | 4% | 23% | 88* | 46*
O=C(CSCc1ccc(F)cc1)NCc1ccc(F)cc1 | 37% | 23% | 60 | -2
COCCCNC(=O)c1ccc(C(=O)NCCCOC)cc1 | -15% | 23% | 3 | -4
CCN(CC)CCN1C(=O)C(O)=C(C(=O)c2ccco2)C1c1ccccn1 (stereo not drawn) | . | . | -6 | -5
CCC1CCC(C(=O)NC(C(=O)NCCCN2CCCCC2C)C(C)C)CC1 (stereo not drawn) | -27% | 1% | 12 | -8
COc1ccc(OC)c(NC(=O)CCCSc2ccccc2)c1 | 11% | ? | 47 | 5
Cn1c(=O)n(CCCO)c(=O)c2c1nc1n2CCCN1Cc1ccccc1 | -23% | -12% | -2 | -1
Cc1sc(NC(=O)c2ccco2)c(C(c2cccnc2)N2CCN(c3ccc(F)cc3)CC2)c1C (stereo not drawn) | ? | 2.1µM* | 11 | -2
C/C=C/C(=O)OCC(=O)Nc1nc2ccc(C)cc2s1 | 10µM* | . | -3 | 7
Clc1ccc(C(Cn2ccnc2)OCc2c(Cl)cccc2Cl)c(Cl)c1 (stereo not drawn) | 2.9µM* | 2.3µM* | . | .
COCCN(Cc1ccco1)C(=O)Cn1ncc2c(=O)oc3ccccc3c21 | 1% | 7% | 14 | -1
COCCSc1nnc(NC(=O)c2ccco2)s1 | ? | 53% | 36 | 20*
CCN(CC)CCCN1C(=O)C(O)=C(C(=O)c2ccco2)C1c1ccc(OC(C)C)cc1 (stereo not drawn) | ? | 40% | 40 | 22*
SMILES | Pf growth 96h | Pf growth 48h | Shiga inhibitor | Cycloheximide cs
O=C1OC(c2ccccc2)=C/C1=C/N1CCCCC1 | -16% | 140% | 126* | 38*
O=Cc1c(N2CCN(c3ccccc3)CC2)nc2ccccn2c1=O | ? | 13% | 54* | 31*
COc1ccc(CCNCC(C)c2ccccc2)cc1 (stereo not drawn) | 18% | 18% | -6 | -3
COc1ccc(NCc2ccccc2[N+](=O)[O-])cc1OC | ? | ? | 4 | 4
O=C(Nc1ccc(Br)cc1)N1C[C@H]2C[C@@H](C1)c1cccc(=O)n1C2 | ? | -10% | -8 | -2
CC(C)(O)c1cc2ccc(C#Cc3ccsc3)cc2c(=O)o1 | 43% | 25% | . | .
C=C(C)COc1ccc(-c2n[nH]c(C)c2-c2ccc(OC)cc2)c(O)c1 | 3.7µM* | ? | -8 | -4

Compound activity from PubChem.
